# Test results taken from PubChem BioAssay.
# Several values for one entry are separate records, joined by “and”; a condition that tells them apart may be missing. Equal entries are not always repeated. Records with an inconclusive call do not appear. Activity calls are given as the source filed them.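 How the source made its calls, unless noted: active means compounds whose cell count with miR-34 switched on is under 0.7 times the count with it off; inactive means the rest.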
# How the values were obtained:
# [1] = viability loss with induced miR-34 in A549 – imaging, A549 dox-inducible miR-34, nuclei and caspase counts, primary screen (AID 1347080); conditions: A549 miR-34 inducible, Hoechst nuclei count, 48 h
# [2] = galactose survival enhancers in mitochondrial complex I cybrids – cell-based, galactose medium, ATP luminescence, primary screen (AID 1645843;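 active means z-score of at least 1.8 in each of two replicates, scored against plate mean and spread of sample wells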;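 further: positive z means more ATP and so rescue of galactose-driven cybrid death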); conditions: complex I mutant cybrid cells, 72 h, stronger effect = higher value
# [3] = compounds altering viability of human ES cells (AID 493140; call rule not given here;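 further: cells exposed to compounds for four days before counting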); conditions: human embryonic stem cell survival screen; stronger effect = higher value
# [4] = P. berghei load reduction in hepatocytes – cell-based, HepG2, luciferase luminescence, HepG2 viability, primary screen (AID 624349; in the data active means parasite load remaining mostly below about 12%, no sharp cut-off; inactive means mostly above about 10%;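 further: 100% = mean of DMSO negative control wells on the same plate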); conditions: P. berghei liver stage in HepG2, luciferase luminescence, concentration not given here; parasite load remaining: stronger effect = lower value; viability: measured here: HepG2 viability without parasites
# [5] = MELAS cybrid and Rieske KO viability enhancers – cell-based, MELAS cybrids, Rieske KO mouse fibroblasts, CellTiter-Glo, primary screen (AID 1508586;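 active means mean z-score across replicates of 1.96 or higher in either the MELAS or the Rieske mutant cell line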;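 further: z relative to plate mean and SD of compound and empty wells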); conditions: low glucose
# [6] = biological target: ATP-dependent translocase ABCB1 (Homo sapiens) (UniProt P08183); assay: P-glycoprotein substrate transport blockade – cell-based (AID 377; in the data active means fluorescence slope change above about 50%); conditions: MDR1-expressing cells, fluorescent substrate accumulation slope; stronger effect = higher value; concentration not given here
# Sequence of ATP-dependent translocase ABCB1 (Homo sapiens) (P08183 whole entry, looked up): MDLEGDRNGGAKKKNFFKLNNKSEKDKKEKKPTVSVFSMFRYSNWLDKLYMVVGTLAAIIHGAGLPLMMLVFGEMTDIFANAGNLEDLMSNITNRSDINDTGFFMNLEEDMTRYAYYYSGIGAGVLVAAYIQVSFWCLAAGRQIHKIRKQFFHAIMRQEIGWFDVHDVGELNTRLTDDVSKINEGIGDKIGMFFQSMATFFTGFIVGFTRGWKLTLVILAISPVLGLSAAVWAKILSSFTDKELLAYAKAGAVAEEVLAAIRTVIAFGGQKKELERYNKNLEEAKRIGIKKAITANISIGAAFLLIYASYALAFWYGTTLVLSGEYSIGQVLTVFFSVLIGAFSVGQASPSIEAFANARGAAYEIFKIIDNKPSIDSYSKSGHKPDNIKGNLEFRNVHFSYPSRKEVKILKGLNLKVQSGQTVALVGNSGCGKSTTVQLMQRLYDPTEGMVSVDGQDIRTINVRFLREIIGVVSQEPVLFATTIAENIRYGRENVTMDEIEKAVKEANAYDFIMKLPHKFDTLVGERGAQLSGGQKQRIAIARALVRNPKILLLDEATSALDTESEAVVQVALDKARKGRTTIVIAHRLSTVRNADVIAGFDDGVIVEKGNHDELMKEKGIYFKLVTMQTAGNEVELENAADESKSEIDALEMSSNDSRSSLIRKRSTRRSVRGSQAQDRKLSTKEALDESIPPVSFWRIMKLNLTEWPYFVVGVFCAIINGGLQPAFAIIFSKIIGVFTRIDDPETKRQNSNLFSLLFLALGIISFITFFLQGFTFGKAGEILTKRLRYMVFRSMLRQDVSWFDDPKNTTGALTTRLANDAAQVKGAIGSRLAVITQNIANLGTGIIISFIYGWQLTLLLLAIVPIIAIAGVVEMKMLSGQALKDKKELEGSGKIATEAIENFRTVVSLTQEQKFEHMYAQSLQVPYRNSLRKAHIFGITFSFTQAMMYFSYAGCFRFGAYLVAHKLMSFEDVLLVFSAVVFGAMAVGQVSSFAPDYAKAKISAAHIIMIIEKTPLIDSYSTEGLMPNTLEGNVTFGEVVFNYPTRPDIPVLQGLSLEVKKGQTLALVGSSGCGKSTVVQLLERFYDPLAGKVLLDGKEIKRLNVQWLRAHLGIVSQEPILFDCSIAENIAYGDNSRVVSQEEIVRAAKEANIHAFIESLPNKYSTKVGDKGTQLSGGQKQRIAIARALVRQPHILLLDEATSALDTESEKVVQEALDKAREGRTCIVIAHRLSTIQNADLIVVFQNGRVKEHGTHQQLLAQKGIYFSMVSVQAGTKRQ
# [7] = compounds altering circadian rhythm period length – cell-based, LOPAC library, luminescence reporter (AID 2774; call rule not given here;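 further: values are relative to mean of DMSO wells on each plate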); conditions: circadian reporter cells, at 7 µM, actives lie on both sides
# [8] = test system: Hepatitis C virus NS3 helicase; assay: blockers of NS3h binding to ssDNA – biochemical, fluorescence polarization, LOPAC1280 library, primary screen (AID 687035; in the data active means inhibition above about 37%); conditions: Purified HCV NS3 helicase, Cy5-dT15 ssDNA binding fluorescence polarization; stronger effect = higher value; concentration not given here
# [9] = compounds altering Cy5-DNA-NS3h complex signal – biochemical, LOPAC1280, artefact control for HCV NS3 helicase inhibitor project (AID 687037; call rule not given here); conditions: Cy5-DNA-NS3h complex fluorescence interference counterscreen
# [10] = signal quenchers or enhancers, Cy5 substrate/SSB – biochemical, NIH Clinical Collection, E. coli SSB, artefact control for HCV NS3 helicase inhibitor project (AID 743268; call rule not given here); conditions: Cy5-oligo bound E. coli SSB, fluorescence interference
# [11] = test system: Hepatitis C virus NS3 helicase; assay: blockers of NS3h binding to DNA – biochemical, fluorescence polarization, NIH Clinical Collection, primary screen (AID 743270; call rule not given here); conditions: NS3 helicase binding to Cy5-dT15 DNA, stronger effect = higher value, concentration not given here
# [12] = biological target: Single-stranded DNA-binding protein (Escherichia coli (strain K12)) (UniProt P0AGE0); assay: SSB-ssDNA binding inhibitors – biochemical, fluorescence polarization, NIH Clinical Collection, counter-screen for HCV NS3 helicase inhibitor project (AID 743271; in the data active means inhibition above about 28%); conditions: E. coli SSB-DNA binding, stronger effect = higher value, concentration not given here
# [13] = compounds distorting NS3 helicase fluorescence signal – biochemical, NIH Clinical Collection, artefact control for HCV NS3 helicase inhibitor project (AID 743272; call rule not given here;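 further: HCV NS3 helicase with a Cy5 labelled single stranded DNA probe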); conditions: fluorescence interference counterscreen, HCV NS3 helicase assay; stronger effect = lower value
# [14] = stronger effect = lower value, cell number ratio, induced over uninduced
# [15] = measured here: relative caspase fold change +Dox/-Dox
# [16] = measured here: total cells with miR-34 induction, stronger effect = lower value
# [17] = measured here: total cells without miR-34 induction
structure (smiles),measurement,setting,value
COc1cc2c(cc1OC)[C@@]13CCN4CC5=CCOC6CC(=O)N2C1C6C5CC43 (some centres undefined),fold change,[1]; [14],0.989 (inactive)
same,fold change,[1]; [15],1.53
same,cell count,[1]; [16],8280
same,cell count,[1]; [17],8360
same,z-score,[2],-0.335 (inactive)
Clc1ccc(C(Cn2ccnc2)OCc2csc3c(Cl)cccc23)c(Cl)c1 (centres undefined),survival,[3],10.7 (inactive)
same,parasite load remaining,[4],93.3% (inactive) and 30.9% (inactive)
same,viability,[4],80.2% and 95%
same,fold change,[1]; stronger effect = lower value,0.952 (inactive) and 0.861 (inactive)
same,fold change,[1]; [15],0.728 and 1
same,cell count,[1]; [16],7030 and 8370
same,cell count,[1]; [17],7390 and 9720
same,z-score,"[5]; MELAS cybrid survival, CellTiter-Glo 48 h, stronger effect = higher value",0.182 and 1.75 (inactive)
same,z-score,"[5]; Rieske KO mouse fibroblast survival, CellTiter-Glo 72 h",2.82 and 1.72
C[C@]12Cc3cn[nH]c3CC1CCC1C2CC[C@@]2(C)C1CC[C@]2(C)O (some centres undefined),fold change,[1]; stronger effect = lower value,0.922 (inactive)
same,fold change,[1]; [15],1.42
same,cell count,[1]; [16],8110
same,cell count,[1]; [17],8800
same,z-score,[2],-0.42 (inactive)
CCCCCCCCCCCCCCCCOC[C@@H](O)COP(=O)([O-])OCC[N+](C)(C)C,survival,[3],114 (inactive)
same,fold change,[1]; stronger effect = lower value,0.982 (inactive) and 0.938 (inactive)
same,fold change,[1]; [15],1.56 and 0.831
same,cell count,[1]; [16],5950 and 5610
same,cell count,[1]; [17],6060 and 5980
CCCCC/C=C\C/C=C\C/C=C\C/C=C\CCCC(=O)NCCc1ccc(O)c(O)c1,survival,[3],69.6 (inactive)
same,fold change,[1]; [14],0.953 (inactive)
same,fold change,[1]; [15],1.09
same,cell count,[1]; [16],5250
same,cell count,[1]; [17],5510
CCCCC/C=C\C/C=C\C/C=C\C/C=C\CCCC(=O)N[C@H](C)CO,survival,[3],87.2 (inactive)
same,fold change,[1]; stronger effect = lower value,0.941 (inactive) and 1.01 (inactive)
same,fold change,[1]; [15],0.931 and 0.764
same,cell count,[1]; [16],5390 and 6000
same,cell count,[1]; [17],5730 and 5950
COc1ccc2[nH]c3c(c2c1)CCN=C3C,fluorescence slope change,[6],83.4% (active)
same,survival,[3],10.2 (inactive)
same,parasite load remaining,[4],105% (inactive) and 62.3% (inactive)
same,viability,[4],98.5% and 75.1%
same,fold change,[1]; stronger effect = lower value,0.83 (inactive)
same,fold change,[1]; [15],1.33
same,cell count,[1]; [16],7960
same,cell count,[1]; [17],9590
OC[C@H]1O[C@@H](n2cnc3cc(Cl)c(Cl)cc32)C(O)[C@H]1O (some centres undefined),survival,[3],56.1 (inactive)
same,fold change,[1]; stronger effect = lower value,0.916 (inactive)
same,fold change,[1]; [15],0.917
same,cell count,[1]; [16],1540
same,cell count,[1]; [17],1680
CN1C2CCCC1CC(=O)C2,survival,[3],10.2 (inactive)
same,parasite load remaining,[4],169% (inactive) and 77.1% (inactive)
same,viability,[4],110% and 77.5%
same,fold change,[1]; [14],0.891 (inactive)
same,fold change,[1]; [15],1.28
same,cell count,[1]; [16],9180
same,cell count,[1]; [17],10300
CCCCCC=CCC=CCC=CCC=CCCCC(=O)Nc1ccc(O)cc1,fold change,[1]; [14],0.829 (inactive)
same,fold change,[1]; [15],1.13
same,cell count,[1]; [16],7710
same,cell count,[1]; [17],9290
same,z-score,[2],-1.44 (inactive)
CNCC(O)c1ccc(O)c(OC)c1 (centres undefined),fluorescence slope change,[6],189% (active)
same,survival,[3],30.2 (inactive)
same,parasite load remaining,[4],40.2% (inactive) and 98.3% (inactive)
same,viability,[4],47.9% and 90.3%
same,fold change,[1]; [14],0.905 (inactive)
same,fold change,[1]; [15],1.46
same,cell count,[1]; [16],8830
same,cell count,[1]; [17],9760
C[C@H]1C2Cc3ccc(O)cc3C1(C)CCN2CC1CC1 (some centres undefined),period change,[7],-0.055 h (inactive)
same,fold change,[1]; stronger effect = lower value,0.949 (inactive)
same,fold change,[1]; [15],1.14
same,cell count,[1]; [16],10600
same,cell count,[1]; [17],11200
same,z-score,[2],-0.12 (inactive)
CC[C@]1(O)CCC2C3CCC4=CCCCC4C3CC[C@@]21C (some centres undefined),fold change,[1]; stronger effect = lower value,1.01 (inactive)
same,fold change,[1]; [15],1.28
same,cell count,[1]; [16],5670
same,cell count,[1]; [17],5590
same,z-score,[2],-0.425 (inactive)
CC1=CC(=O)C2=C(C)C[C@H](O)[C@@H]3[C@H](OC(=O)[C@H]3C)[C@@H]12,survival,[3],7.92 (inactive)
same,parasite load remaining,[4],98.5% (inactive)
same,viability,[4],100%
same,fold change,[1]; stronger effect = lower value,0.829 (inactive)
same,fold change,[1]; [15],1.6
same,cell count,[1]; [16],8050
same,cell count,[1]; [17],9720
COC1=C[C@@H]2C3=C([C@@H]2C1=O)[C@@H](NC(C)=O)CCc1cc(OC)c(OC)c(OC)c13,fluorescence slope change,[6],70.2% (active)
same,parasite load remaining,[4],62.8% (inactive)
same,viability,[4],107%
same,fold change,[1]; [14],0.865 (inactive)
same,fold change,[1]; [15],1.41
same,cell count,[1]; [16],9450
same,cell count,[1]; [17],10900
CC(C)(O)[C@@H]1[C@H]2OC(=O)[C@@H]1[C@]1(O)C[C@H]3O[C@]34C(=O)O[C@H]2[C@]14C (tested in a mixture with another compound),period change,[7],-0.105 h (inactive)
same,parasite load remaining,[4],96.3% (inactive)
same,viability,[4],67.1%
same,inhibition,[8],-5% (inactive)
same,fluorescence ratio (interference),[9],1 (inactive)
same,fluorescence ratio,[10],1 (inactive)
same,inhibition,[11],0.4% (inactive)
same,inhibition,[12],-0.1% (inactive)
same,fluorescence ratio,[13],0.9 (inactive)
same,fold change,[1]; stronger effect = lower value,1.06 (inactive)
same,fold change,[1]; [15],1.05
same,cell count,[1]; [16],11200
same,cell count,[1]; [17],10500
same,z-score,[2],0.54 (inactive)
CCCCCCCCCCCCCCCCOC[C@H](COP(=O)([O-])OCC[N+](C)(C)C)OC(C)=O,survival,[3],57.8 (inactive)
same,fold change,[1]; stronger effect = lower value,0.933 (inactive) and 0.881 (inactive)
same,fold change,[1]; [15],1.16 and 1.84
same,cell count,[1]; [16],5630 and 5430
same,cell count,[1]; [17],6040 and 6160
C[C@]12CCC3C4CCC(=O)C=C4CCC3C1CCC2O (some centres undefined),fold change,[1]; stronger effect = lower value,0.894 (inactive)
same,fold change,[1]; [15],1.48
same,cell count,[1]; [16],7980
same,cell count,[1]; [17],8920
same,z-score,[2],-0.31 (inactive)
Oc1ccc2c3c1OC1C(O)CC[C@@]4(O)C(C2)N(CC2CCC2)CC[C@]314 (some centres undefined),fold change,[1]; stronger effect = lower value,0.877 (inactive)
same,fold change,[1]; [15],1.82
same,cell count,[1]; [16],8530
same,cell count,[1]; [17],9720
same,z-score,[2],0.8 (inactive)
C/C=C1/C[C@@H](C)[C@](O)(CO)C(=O)OCC2=CCN3CC[C@@H](OC1=O)[C@@H]23,fluorescence slope change,[6],18.1% (inactive)
same,survival,[3],3.83 (inactive)
same,parasite load remaining,[4],209% (inactive) and 79.8% (inactive)
same,viability,[4],107% and 75%
same,fold change,[1]; stronger effect = lower value,0.877 (inactive)
same,fold change,[1]; [15],2.22
same,cell count,[1]; [16],8650
same,cell count,[1]; [17],9870
Oc1cc2c(cc1O)C1c3ccccc3CNC1CC2 (centres undefined),fold change,[1]; [14],0.881 (inactive)
same,fold change,[1]; [15],2.62
same,cell count,[1]; [16],9630
same,cell count,[1]; [17],10900
same,z-score,[2],-1.86 (inactive)
